dFosB activator – enhances mouse delta FosB homodimer DNA binding; P13346; purified delta FosB, TAMRA-CDK5 oligo fluorescence polarization; percent of positive-control signal above neutral wells; activation, % at 25 µM; 0.99% of 340,000 active; AID 493131;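 active = mean activation above about 17%, with every replicate also reaching it, limit read from the data, passing the limit was not always enough; inconclusive = only one of the two conditions met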
Target sequence (P13346 whole entry, looked up): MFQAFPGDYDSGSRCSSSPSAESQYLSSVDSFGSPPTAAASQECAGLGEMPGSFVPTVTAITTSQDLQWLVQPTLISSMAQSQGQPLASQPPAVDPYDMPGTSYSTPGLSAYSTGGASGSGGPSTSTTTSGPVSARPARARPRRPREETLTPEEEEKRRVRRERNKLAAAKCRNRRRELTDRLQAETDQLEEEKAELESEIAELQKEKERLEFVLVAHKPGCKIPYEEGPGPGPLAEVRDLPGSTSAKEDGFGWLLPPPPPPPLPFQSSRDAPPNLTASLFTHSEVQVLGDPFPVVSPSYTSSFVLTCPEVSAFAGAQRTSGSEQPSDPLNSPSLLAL
HSP90 refold inh – blocks HSP90-mediated luciferase refolding in reticulocyte lysate; Rabbit reticulocyte lysate, luciferase refolding luminescence, 3 h; inhibition, % at 5.6 µM; 0.91% of 290,000 active; AID 1789;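 active = inhibition above the screen-wide mean plus 3 SD, computed separately per campaign, cut at about 16% in these data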;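 also: inhibitors lower the luminescence because luciferase stays unfolded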
MPTP block – permeability transition pore inhibition; isolated mouse mitochondria, Ca2+ swelling absorbance, 30 min; inhibition, % at 10 µM; 1.4% of 360,000 active; AID 602449;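 active = inhibition of 50% or more, scaled per plate between neutral and stimulator controls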
Platelet DG rel – modulates dense granule release in human platelets; human platelet-rich plasma, SFLLRN dense granule ATP release, luminescence; inhibition, %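 (compounds screened at 7.5 µM in platelet-rich plasma)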; 0.22% of 300,000 active; AID 1663;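 active = mean replicate score, as percent of positive control, at or above 50; inconclusive = mean below 50 but at least one replicate at or above 50; inactive = mean and every replicate below 50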
HSF1 inh – HSF1 inhibition. NIH3T3-HGL HSE-luciferase, MG132-induced, luminescence 8 h; active compounds read low. 0.77% of 300,000 active. activity change, negative = inhibition, % at 7.5 µM (by protocol). AID 2098;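 active = more than half of replicate wells show activity change below -50%, luminescence cut by over half; inconclusive = some wells, but at most half, below -50%; inactive = no replicate well below -50%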;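 also: luciferase reports HSF-1 transcriptional activity via heat shock element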
HSF-1 act – increases HSF-1 driven luciferase reporter signal; AID 504408; NIH3T3-HGL HSF-1 luciferase reporter, MG132, 8 h; 100% = twice DMSO control signal; activation, % at 9 µM; 1.7% of 300,000 active;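 active = mean replicate activation of at least 50% with a set share of replicates each reaching 50%; inconclusive = only one of those two conditions met; inactive = mean below 50% and too few replicates reaching it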
MPTP counter – membrane potential counter-screen of mitochondrial pore inhibitors; AID 624504; shares compounds with MPTP block; isolated mitochondria, Rhodamine 123 fluorescence; inhibition, % at 10 µM; 78% of 5,000 active; in the data active = inhibition above about 22%
Hits are given with their value; 0 = inactive; ? = inconclusive; - = no result shown. Most compounds without a hit are left out; they make up all but 4.9% or so of the library.

SMILES | dFosB activator | HSP90 refold inh | MPTP block | Platelet DG rel | HSF1 inh | HSF-1 act | MPTP counter
S=C(NCCc1ccccc1)Nc1ccc(Cl)cc1Cl | 0 | 0 | 82 | 0 | 0 | 0 | 102
O=c1/c(=C/c2ccc(O)c([N+](=O)[O-])c2)sc2nc3ccccc3n12 | 0 | 0 | 66 | - | - | - | 30
CC/C(=N\Nc1ccc([N+](=O)[O-])cc1)c1ccccc1 | 0 | 0 | 65 | 0 | 0 | 0 | 63
CCOc1ccc(-c2c[n+]3c(n2-c2ccccc2)CCCCC3)cc1 | 0 | 0 | 0 | 0 | 0 | 0 | -
Cc1cc(Cl)ccc1NC(=S)NCc1ccc(Cl)cc1 | 0 | 0 | 84 | - | 0 | 0 | 99
CCc1ccc(C2C(C#N)=C(N)SC(N)=C2C#N)cc1 | 0 | 0 | 74 | 0 | 0 | 0 | 82
Cc1ccc(NC(=S)NCCc2ccccc2)c(C)c1 | 0 | 0 | 0 | 0 | 0 | 0 | -
O=C(Nc1ccc(Cl)cc1)Nc1cnccn1 | 0 | 0 | 53 | 0 | 0 | 0 | 70
COc1ccc(/C=C/C(=O)NC(=S)Nc2ccc(Br)cn2)cc1 | 0 | 0 | 0 | 0 | 0 | 0 | -
Cc1ccc(S(=O)(=O)c2nc(-c3ccccc3)oc2N2CCC(C(N)=O)CC2)cc1 | 0 | 0 | 0 | 0 | 0 | 0 | -
O=C1S/C(=C\c2ccc(O)c([N+](=O)[O-])c2)C(=O)N1Cc1cccc([N+](=O)[O-])c1 | 0 | 0 | 100 | 0 | 0 | 0 | 61
O=C(O)c1ccccc1C(=O)NC1CCN(c2nccc(C(F)(F)F)n2)CC1 | 0 | 0 | 0 | 0 | 0 | 0 | -
CCC(=O)c1cn(CC(=O)Nc2ccccc2Cl)c2ccccc12 | 0 | 0 | 0 | 0 | 0 | 0 | -
CC(=O)c1ccc(NC(=S)NC(C)CCc2ccccc2)cc1 (stereo unspecified) | 0 | 0 | 89 | ? | 0 | 0 | 93
Cc1c(O)ccc2c(CN(C)Cc3ccccc3)cc(=O)oc12 | 0 | 0 | 84 | 0 | 0 | 0 | 62
O=C(NC(NNc1ccc([N+](=O)[O-])cc1)(C(F)(F)F)C(F)(F)F)c1ccccc1Cl | 0 | 0 | 90.2 | 0 | 0 | 0 | 83.8
Nc1c2c(nc3sc4c(c13)CCCCC4)CCCCC2 | 0 | 0 | 78 | 0 | 0 | 0 | 93
N#CCC(=O)NCCCOC(=O)Nc1ccc(Cl)c(Cl)c1 | 0 | 0 | 79.3 | 0 | 0 | 0 | 85.8
O=C(COC(=O)c1ccc(S(=O)(=O)N2CCCC2)cc1)Nc1ccccc1Cl | - | - | 0 | - | - | - | -
CCCOc1cccc(-c2cc(C(=O)NNC(=S)NCC)c3ccccc3n2)c1 | 0 | 0 | 50 | 0 | 0 | 0 | 56
CCc1ccc(CN(C)C(=O)c2cc(COc3cccc4cnccc34)on2)cc1 | 0 | 0 | 99 | 0 | 0 | 0 | 103
CCc1nn2cc(C(=O)c3cc(Cl)ccc3O)cnc2c1-c1ccc(F)cc1 | 0 | 0 | 100 | 0 | 0 | 0 | 93
COc1ccc(OCCCC(=O)Nc2cccc(SC)c2)cc1 | 0 | 0 | 0 | 0 | 0 | 0 | -
CC(C)(C)c1ccc(NC(=O)COC(=O)c2ccc(NS(=O)(=O)c3ccc(F)c(F)c3)cc2)cc1 | 0 | 0 | 60 | 0 | 0 | 0 | 60
Cc1nn(C)c(C)c1NC(=O)Nc1ccc(Cl)c(Cl)c1 | 0 | 0 | 102 | 0 | 0 | 0 | 88
SMILES | dFosB activator | HSP90 refold inh | MPTP block | Platelet DG rel | HSF1 inh | HSF-1 act | MPTP counter
CCCc1ccc(S(=O)(=O)NCc2nnc(SC)n2C)cc1 | 0 | 0 | 0 | 0 | 0 | 0 | -
O=C(N/N=C/c1cc([N+](=O)[O-])ccc1O)NC12CC3CC(CC(C3)C1)C2 | 0 | 0 | 74 | 0 | -50 | 0 | 44
Cc1sc2ncnc(N3CCN(CCOc4ccc(Cl)cc4)CC3)c2c1C | 0 | 0 | 100.2 | 0 | 0 | 0 | 101.8
CC(=O)Cc1nsc(NC(=O)c2ccc(-c3cc(Cl)ccc3Cl)o2)n1 | 0 | 0 | 0 | 0 | 0 | 0 | -
Cc1cc(OCC(=O)NCCCn2ccnc2)c2c(C)cc(=O)oc2c1 | 0 | 0 | 0 | 0 | 0 | 0 | -
COc1cccc(CNC(=O)c2cc3c(c(-c4cccc(-c5cccc(C#N)c5)c4)n2)[C@H](CCO)N(S(=O)C(C)(C)C)C3)c1 (stereo partly specified) | - | - | 0 | - | - | - | -
COc1ccc(S(=O)(=O)Nc2ccc3c(c2)[C@H]2C[C@H](CC(=O)NCC4CC4)O[C@@H](CO)[C@H]2O3)cc1 | - | - | 0 | - | - | - | -
Cc1cccc(OC(C)C(=O)Nc2ccc3c(c2)OCCO3)c1 (stereo unspecified) | 0 | - | 0 | - | - | - | -
CC(C)Oc1ccc(CC2CCC(=O)N(C)C2=O)cc1 (stereo unspecified) | 0 | 0 | 0 | 0 | 0 | 0 | -
Nc1nnc(-c2cc3c(ccc4ccccc43)oc2=O)s1 | - | 0 | - | - | - | - | -
CCCCCOc1ccc(Br)cc1CSC(=N)N | 0 | 0 | 68 | 0 | 0 | 0 | 105
O=C(Nc1nnc(C(F)(F)F)s1)C1COc2ccccc2O1 (stereo unspecified) | 0 | 0 | 84 | 0 | 0 | 0 | 78
N#CCn1c(CN2CCCC2)nc2ccccc2c1=O | 0 | 0 | 0 | 0 | 0 | 0 | -
C[C@H](NC(=O)[C@@H]1Cc2ccccc2CN1)C(=O)Nc1ccc2c(c1)OCCO2 | 0 | 0 | 0 | 0 | 0 | 0 | -
CCc1ccc2c(COC(=O)CNS(=O)(=O)c3ccc(NC(C)=O)cc3)cc(=O)oc2c1 | ? | 0 | 0 | 0 | 0 | 0 | -
Cc1ccc(C)c(OCC(=O)Nc2nonc2NC(=O)COc2cc(C)ccc2C)c1 | 0 | 0 | 89.7 | 0 | 0 | 0 | 83.7
Cc1ccc(S(=O)(=O)N2CCC(C(=O)O)CC2)cc1 | 0 | 0 | 0 | 0 | 0 | 0 | -
CCCCOCCCNC(=O)C[C@@H]1C[C@@]2(C(=O)OC)CC(C)(C)CC=C2N(Cc2ccc3c(c2)OCO3)C1=O | - | - | 0 | - | - | - | -
O=C(Nc1ccc(N2CCN(C(=O)c3ccccc3)CC2)cc1)c1ccc(Br)o1 | 0 | 0 | 0 | 0 | 0 | 0 | -
Cc1sc(/C=C2\C(=O)ON=C2c2ccccc2)cc1Br | - | 0 | - | 0 | 0 | 0 | -
Nc1cccc(C#Cc2ccc3c(=O)c4ccccc4oc3c2)c1 | 0 | - | 0 | - | - | - | -
Cc1ccc2nc(N(CCCN(C)C)C(=O)c3ccc(S(=O)(=O)N4CCc5ccccc5C4)cc3)sc2c1 | 0 | 0 | 0 | 0 | 0 | 0 | -
COc1cc(/C=C\C(=O)OCn2nnc3ccccc3c2=O)cc(OC)c1OC | 0 | 0 | 0 | 0 | 0 | 0 | -
COc1ccc(NS(=O)(=O)c2ccc(N3CCOCC3)c(N)c2)cc1 | 0 | - | 86 | - | - | - | 96
CCn1c(SCC(=O)Nc2ccc(N3CCOCC3)cc2)nnc1-c1ccco1 | 0 | - | 0 | 0 | 0 | 0 | -
O=C(COC(=O)Cc1ccsc1)Nc1cccc(F)c1 | 0 | - | 0 | - | - | - | -
CC(C)c1ccc(NC(=O)COC(=O)COc2ccccc2)cc1 | 0 | 0 | 0 | 0 | 0 | 0 | -
CCOc1ccccc1CNS(=O)(=O)c1ccc(-c2cnc(C3CC3)o2)cc1 | 0 | 0 | 51 | 0 | 0 | 0 | 84

Bioassay records: PubChem BioAssay, several laboratories
